Results from the supplement of paper PMC10849652.
About 8,800 targets were measured; listed, in parts, are those with a hit and a random draw of the rest. About 0.5% of all pairs of compound and target were hits. Unmarked numbers belong to inactive results.

Legend:
Assay in all cases: log2 fold change, soluble protein after heating vs DMSO (PISA); higher = thermal stabilisation; K562 lysate, 10 uM; active = over 0.2 and 3.5 SD of the protein, either way, in both replicates (recomputed)
ibrutinib = compound: C=CC(=O)N1CCC[C@@H](n2nc(-c3ccc(Oc4ccccc4)cc3)c3c(N)ncnc32)C1 [ibrutinib]
How it was run: (§1)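 Soluble protein was defined as the supernatant remaining after 21,000xg for 90 min, following pooling of heated aliquots and adjustment to 0.5% NP-40 at 4°C. Before that, crude K562 extract at 1 mg/mL protein in PBS pH 7.4 with 1 mM MgCl2 was treated with 10 μM compound for 30 min and heated for 3 min across 48°C-58°C. Quantification used TMTpro 16plex LC-MS/MS with channel sums equalised, and values are log-two fold changes in thermal stability relative to solvent controls from duplicates.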

[1] = compound: CC(=O)c1cnc2ccc(-c3cc(Cl)c(O)c(Cl)c3)nc2c1N[C@H]1CC[C@H](CN(C)C)CC1
How it was run: as §1

ralimetinib = compound: CC(C)(C)Cn1c(N)nc2ccc(-c3[nH]c(C(C)(C)C)nc3-c3ccc(F)cc3)nc21 [ralimetinib]
How it was run: as §1

[2] = compound: CC(C)(O)CC(=O)NCCn1ccc2ncnc(Nc3ccc(Oc4cccc(C(F)(F)F)c4)c(Cl)c3)c21
How it was run: as §1

[3] = compound: CC(C)C1=C2N=C(C=C(N2N=C1)NCC3=CC=CC=C3)NCCCCCCN
How it was run: as §1

[4] = compound: CC1=C(C(CC(=O)N1)C2=CC=C(C=C2)C(F)(F)F)C(=O)NC3=C(C=C4C(=C3)C=NN4)F
How it was run: as §1

[5] = compound: CC1=C(C2=C(C=C1)C(=O)C3=CC=CC=C3N2CCCN)C
How it was run: as §1

[6] = compound: CC1=C(C=C(C=C1)NC(=O)C2=CC(=CC=C2)C(C)(C)C#N)NC3=CC4=C(C=C3)N=CN(C4=O)C
How it was run: as §1

[7] = compound: CC1=C(C=C(C=C1)NC(=O)C2=CC(=CC=C2)N(C)C)NC(=O)C3=CC=C(C=C3)O
How it was run: as §1

[8] = compound: CC1=CC=C(C=C1)SC2=C3C=C(SC3=CN=C2)C(=O)N
How it was run: as §1

vemurafenib = compound: CCCS(=O)(=O)Nc1ccc(F)c(C(=O)c2c[nH]c3ncc(-c4ccc(Cl)cc4)cc23)c1F [vemurafenib]
How it was run: as §1

[9] = compound: CCCS(=O)(=O)Nc1ccc(F)c(C(=O)c2c[nH]c3ncc(Cl)cc23)c1F
How it was run: as §1

barasertib = compound: CCN(CCCOc1ccc2c(Nc3cc(CC(=O)Nc4cccc(F)c4)[nH]n3)ncnc2c1)CCOP(=O)(O)O [barasertib]
How it was run: as §1

[10] = compound: CC[C@@H]1C(=O)N(C)c2cnc(Nc3ccc(C(=O)NC4CCN(C)CC4)cc3OC)nc2N1C1CCCC1
How it was run: as §1

volasertib = compound: CC[C@@H]1C(=O)N(C)c2cnc(Nc3ccc(C(=O)N[C@H]4CC[C@H](N5CCN(CC6CC6)CC5)CC4)cc3OC)nc2N1C(C)C [volasertib]
How it was run: as §1

[11] = compound: CCn1c(C(=O)N(C2CC2)C2CC2)cc2c3c(ncn3C)c(Nc3cc(C)n(C)n3)nc21
How it was run: as §1

[12] = compound: CCn1cc(-c2ccnc3[nH]c(-c4cccc(CN(C)C)c4)cc23)c(-c2ccc(NC(=O)N(C)C)cc2)n1
How it was run: as §1

[13] = compound: CN1CCC(CNc2ccc3ncc(-c4cccc(OC(F)(F)F)c4)n3n2)CC1
How it was run: as §1

saracatinib = compound: CN1CCN(CCOc2cc(OC3CCOCC3)c3c(Nc4c(Cl)ccc5c4OCO5)ncnc3c2)CC1 [saracatinib]
How it was run: as §1

sotrastaurin = compound: CN1CCN(c2nc(C3=C(c4c[nH]c5ccccc45)C(=O)NC3=O)c3ccccc3n2)CC1 [sotrastaurin]
How it was run: as §1

Chain of UniProt P54278 (P54278 whole entry, looked up): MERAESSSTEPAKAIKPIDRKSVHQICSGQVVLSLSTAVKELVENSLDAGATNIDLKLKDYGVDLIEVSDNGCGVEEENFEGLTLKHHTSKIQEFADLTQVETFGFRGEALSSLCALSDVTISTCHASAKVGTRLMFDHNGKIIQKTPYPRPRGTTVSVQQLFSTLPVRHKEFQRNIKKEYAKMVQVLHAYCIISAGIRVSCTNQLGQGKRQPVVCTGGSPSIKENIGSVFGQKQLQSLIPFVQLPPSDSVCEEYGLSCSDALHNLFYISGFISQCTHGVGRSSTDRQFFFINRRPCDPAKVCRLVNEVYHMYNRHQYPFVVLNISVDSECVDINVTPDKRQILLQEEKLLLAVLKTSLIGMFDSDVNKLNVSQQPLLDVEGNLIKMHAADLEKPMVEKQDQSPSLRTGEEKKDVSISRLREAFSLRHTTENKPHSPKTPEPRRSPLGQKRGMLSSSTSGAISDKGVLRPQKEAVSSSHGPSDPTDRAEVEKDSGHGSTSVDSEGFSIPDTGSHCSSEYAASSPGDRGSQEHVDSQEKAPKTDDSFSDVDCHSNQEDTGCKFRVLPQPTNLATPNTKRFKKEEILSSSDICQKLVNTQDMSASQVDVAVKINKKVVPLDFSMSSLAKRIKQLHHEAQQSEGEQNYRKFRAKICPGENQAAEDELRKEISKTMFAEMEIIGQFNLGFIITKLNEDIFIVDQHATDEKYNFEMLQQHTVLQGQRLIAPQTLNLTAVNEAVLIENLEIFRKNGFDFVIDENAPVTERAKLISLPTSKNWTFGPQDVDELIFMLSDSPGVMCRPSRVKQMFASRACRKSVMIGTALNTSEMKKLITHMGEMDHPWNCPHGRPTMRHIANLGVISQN
Chain of UniProt Q9NXJ5 (Q9NXJ5 whole entry, looked up): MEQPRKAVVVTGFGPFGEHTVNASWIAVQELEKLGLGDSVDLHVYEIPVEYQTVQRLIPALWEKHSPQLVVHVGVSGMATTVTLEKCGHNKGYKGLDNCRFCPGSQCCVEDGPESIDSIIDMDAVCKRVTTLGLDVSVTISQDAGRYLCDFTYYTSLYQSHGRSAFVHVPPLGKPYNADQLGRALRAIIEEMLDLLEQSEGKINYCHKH
Chain of UniProt Q5VU43 (Q5VU43 whole entry, looked up): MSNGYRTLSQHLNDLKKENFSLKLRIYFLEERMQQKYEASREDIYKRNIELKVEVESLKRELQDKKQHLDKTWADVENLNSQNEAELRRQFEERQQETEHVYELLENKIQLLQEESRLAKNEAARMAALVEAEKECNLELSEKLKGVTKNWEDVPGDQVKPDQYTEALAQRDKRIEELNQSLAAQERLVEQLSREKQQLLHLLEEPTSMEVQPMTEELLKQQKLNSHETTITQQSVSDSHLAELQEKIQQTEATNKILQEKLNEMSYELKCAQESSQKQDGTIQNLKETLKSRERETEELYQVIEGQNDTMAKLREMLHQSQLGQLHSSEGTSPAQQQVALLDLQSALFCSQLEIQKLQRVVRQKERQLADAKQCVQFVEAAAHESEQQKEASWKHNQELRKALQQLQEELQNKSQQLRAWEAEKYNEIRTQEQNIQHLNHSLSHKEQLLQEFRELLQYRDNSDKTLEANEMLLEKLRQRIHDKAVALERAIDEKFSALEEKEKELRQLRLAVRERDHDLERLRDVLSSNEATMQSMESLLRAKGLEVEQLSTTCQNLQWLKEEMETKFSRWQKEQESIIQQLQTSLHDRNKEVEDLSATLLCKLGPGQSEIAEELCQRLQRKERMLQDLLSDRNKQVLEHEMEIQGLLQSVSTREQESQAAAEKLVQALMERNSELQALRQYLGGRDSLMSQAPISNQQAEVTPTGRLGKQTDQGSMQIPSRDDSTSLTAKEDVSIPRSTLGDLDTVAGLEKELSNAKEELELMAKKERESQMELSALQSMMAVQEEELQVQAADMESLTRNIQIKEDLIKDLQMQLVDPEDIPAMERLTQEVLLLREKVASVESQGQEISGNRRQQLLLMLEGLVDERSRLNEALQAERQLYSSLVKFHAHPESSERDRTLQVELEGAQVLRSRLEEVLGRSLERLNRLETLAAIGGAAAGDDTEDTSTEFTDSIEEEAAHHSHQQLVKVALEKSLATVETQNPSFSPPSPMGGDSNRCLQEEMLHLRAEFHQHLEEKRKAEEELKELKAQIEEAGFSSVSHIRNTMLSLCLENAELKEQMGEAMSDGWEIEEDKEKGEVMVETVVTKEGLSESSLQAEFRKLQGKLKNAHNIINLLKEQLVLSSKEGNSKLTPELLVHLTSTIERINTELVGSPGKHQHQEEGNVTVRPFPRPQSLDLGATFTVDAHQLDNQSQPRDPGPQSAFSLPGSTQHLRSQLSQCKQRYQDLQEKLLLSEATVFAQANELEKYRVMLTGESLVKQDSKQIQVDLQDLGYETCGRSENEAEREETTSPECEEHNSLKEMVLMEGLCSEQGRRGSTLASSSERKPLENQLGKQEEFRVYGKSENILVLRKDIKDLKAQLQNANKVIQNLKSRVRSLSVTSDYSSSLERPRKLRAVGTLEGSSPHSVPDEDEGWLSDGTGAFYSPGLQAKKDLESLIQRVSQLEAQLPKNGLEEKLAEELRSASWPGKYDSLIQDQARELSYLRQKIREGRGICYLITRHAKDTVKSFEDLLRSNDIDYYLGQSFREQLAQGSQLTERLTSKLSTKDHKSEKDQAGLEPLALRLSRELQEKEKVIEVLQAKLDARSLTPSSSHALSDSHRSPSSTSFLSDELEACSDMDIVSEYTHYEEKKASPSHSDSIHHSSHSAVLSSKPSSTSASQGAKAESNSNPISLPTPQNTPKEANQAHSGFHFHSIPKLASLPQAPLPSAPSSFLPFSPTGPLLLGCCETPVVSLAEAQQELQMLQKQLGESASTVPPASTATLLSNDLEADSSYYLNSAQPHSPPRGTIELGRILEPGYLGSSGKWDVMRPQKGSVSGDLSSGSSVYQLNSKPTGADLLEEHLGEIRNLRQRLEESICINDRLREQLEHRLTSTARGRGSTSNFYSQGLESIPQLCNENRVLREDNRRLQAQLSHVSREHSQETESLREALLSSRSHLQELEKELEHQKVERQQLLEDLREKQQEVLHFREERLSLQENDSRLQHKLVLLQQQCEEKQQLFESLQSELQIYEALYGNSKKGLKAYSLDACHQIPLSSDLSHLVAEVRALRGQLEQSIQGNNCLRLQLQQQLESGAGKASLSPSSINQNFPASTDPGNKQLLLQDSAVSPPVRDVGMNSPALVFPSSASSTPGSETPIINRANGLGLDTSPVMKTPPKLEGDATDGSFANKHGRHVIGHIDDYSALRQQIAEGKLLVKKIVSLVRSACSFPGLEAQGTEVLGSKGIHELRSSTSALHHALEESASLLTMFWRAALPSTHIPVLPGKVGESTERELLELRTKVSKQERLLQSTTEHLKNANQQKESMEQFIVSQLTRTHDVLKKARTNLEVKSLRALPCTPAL
Chain of UniProt Q8TBX8 (Q8TBX8 whole entry, looked up): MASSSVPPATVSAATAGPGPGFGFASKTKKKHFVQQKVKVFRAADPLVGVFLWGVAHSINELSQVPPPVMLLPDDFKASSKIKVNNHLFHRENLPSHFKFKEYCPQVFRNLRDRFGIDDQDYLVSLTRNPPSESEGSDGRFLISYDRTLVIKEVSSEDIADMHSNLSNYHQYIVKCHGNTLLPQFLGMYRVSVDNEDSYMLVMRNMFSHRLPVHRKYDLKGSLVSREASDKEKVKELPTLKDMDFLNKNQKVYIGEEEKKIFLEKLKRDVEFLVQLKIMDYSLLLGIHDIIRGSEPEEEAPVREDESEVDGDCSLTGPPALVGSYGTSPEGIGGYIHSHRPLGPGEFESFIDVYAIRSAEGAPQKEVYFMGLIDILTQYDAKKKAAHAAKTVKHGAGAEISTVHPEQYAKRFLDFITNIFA
Chain of UniProt Q9BSG0 (Q9BSG0 whole entry, looked up): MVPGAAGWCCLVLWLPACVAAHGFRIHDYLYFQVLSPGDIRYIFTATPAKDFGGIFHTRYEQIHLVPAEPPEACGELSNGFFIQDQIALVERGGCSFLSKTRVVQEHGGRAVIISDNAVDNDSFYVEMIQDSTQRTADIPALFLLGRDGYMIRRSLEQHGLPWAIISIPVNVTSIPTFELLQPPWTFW
Chain of UniProt Q9Y5K3 (Q9Y5K3 whole entry, looked up): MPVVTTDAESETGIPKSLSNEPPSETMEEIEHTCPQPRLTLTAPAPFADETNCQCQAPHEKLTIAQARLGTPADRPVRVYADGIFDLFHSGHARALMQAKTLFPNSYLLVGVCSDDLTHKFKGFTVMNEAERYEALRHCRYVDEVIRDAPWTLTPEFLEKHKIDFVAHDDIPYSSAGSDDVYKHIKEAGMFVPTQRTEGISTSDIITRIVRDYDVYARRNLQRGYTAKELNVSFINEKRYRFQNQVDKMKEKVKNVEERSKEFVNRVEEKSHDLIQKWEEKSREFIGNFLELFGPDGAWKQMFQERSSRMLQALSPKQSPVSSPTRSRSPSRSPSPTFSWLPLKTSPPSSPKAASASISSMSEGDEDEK
Chain of UniProt Q8N8N7 (Q8N8N7 whole entry, looked up): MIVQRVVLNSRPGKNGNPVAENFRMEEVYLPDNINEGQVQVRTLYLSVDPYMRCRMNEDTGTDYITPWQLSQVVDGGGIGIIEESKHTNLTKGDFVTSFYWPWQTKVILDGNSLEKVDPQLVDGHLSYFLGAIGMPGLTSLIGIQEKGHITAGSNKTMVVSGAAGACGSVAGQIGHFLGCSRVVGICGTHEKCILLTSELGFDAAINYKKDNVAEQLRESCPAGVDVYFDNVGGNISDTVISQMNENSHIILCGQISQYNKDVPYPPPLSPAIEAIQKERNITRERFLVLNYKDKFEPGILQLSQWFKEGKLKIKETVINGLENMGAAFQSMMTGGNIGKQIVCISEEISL
Chain of UniProt Q9UMR5 (Q9UMR5 whole entry, looked up): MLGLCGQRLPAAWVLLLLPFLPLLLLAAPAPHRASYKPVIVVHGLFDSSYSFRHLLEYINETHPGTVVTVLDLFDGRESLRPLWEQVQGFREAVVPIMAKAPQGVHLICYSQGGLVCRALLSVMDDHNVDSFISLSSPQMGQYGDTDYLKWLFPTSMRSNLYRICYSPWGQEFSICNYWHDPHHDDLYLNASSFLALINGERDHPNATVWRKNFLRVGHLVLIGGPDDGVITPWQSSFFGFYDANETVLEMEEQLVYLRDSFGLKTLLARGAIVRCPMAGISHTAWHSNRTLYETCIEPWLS

| Target | log2 fold change (ibrutinib) | log2 fold change [1] | log2 fold change (ralimetinib) | log2 fold change [2] | log2 fold change [3] | log2 fold change [4] | log2 fold change [5] | log2 fold change [6] | log2 fold change [7] | log2 fold change [8] | log2 fold change (vemurafenib) | log2 fold change [9] | log2 fold change (barasertib) | log2 fold change [10] | log2 fold change (volasertib) | log2 fold change [11] | log2 fold change [12] | log2 fold change [13] | log2 fold change (saracatinib) | log2 fold change (sotrastaurin) |
| --- | --- | --- | --- | --- | --- | --- | --- | --- | --- | --- | --- | --- | --- | --- | --- | --- | --- | --- | --- | --- |
| PRKACB isoform 2 (UniProt P22694) | -0.006 | 0.693 (active) | 0.033 | -0.03 | -0.013 | 0.025 | -0.014 | -0.037 | 0.014 | -0.024 | -0.077 | -0.016 | 0.013 | -0.021 | -0.01 | -0.072 | -0.021 | 0.125 | 0.012 | 0.175 |
| PTGR2 (UniProt Q8N8N7) | -0.006 | 0.026 | 0.019 | 0.068 | -0.042 | -0.011 | -0.024 | 0.006 | 0.037 | 0.029 | -0.029 | 0.04 | -0.022 | 0.056 | -0.039 | 0.069 | 0.012 | 0.092 | -0.021 | 0.1 |
| PMS2 (UniProt P54278) | 0.027 | 0.032 | 0.046 | -0.047 | 0.069 | -0.038 | -0.049 | -0.019 | -0.004 | 0.002 | -0.015 | -0.028 | 0.033 | -0.072 | -0.147 | 0.101 | -0.02 | 0.012 | -0.004 | 0.001 |
| POLR2F (UniProt P61218) | 0.02 | 0.051 | -0.238 | -0.059 | -0.11 | -0.039 | 0.096 | 0.009 | -0.157 | 0.009 | 0.077 | -0.018 | 0.034 | -0.043 | 0.036 | 0.078 | 1.25 (active) | -0.211 | -0.042 | 0.02 |
| PDE4DIP isoform 4 (UniProt Q5VU43) | 0.249 | -0.021 | 0.02 | -0.03 | -0.061 | -0.032 | 0.006 | 0.054 | -0.033 | 0.017 | 0.027 | 0.011 | 0.092 | 0.046 | 0.025 | 0.04 | -0.04 | -0.005 | 0.034 | -0.014 |
| PCIF1 (UniProt Q9H4Z3) | 0.019 | 0.019 | 0.091 | 0.017 | 0 | 0.002 | 0.037 | -0.033 | 0.025 | -0.029 | 0.03 | -0.012 | 0.088 | 0.023 | 0.005 | 0.029 | -0.223 | 0.011 | -0.001 | -0.036 |
| PGPEP1 (UniProt Q9NXJ5) | -0.051 | 0.02 | -0.013 | 0.013 | 0.043 | -0.078 | 0.015 | 0.123 | -0.034 | -0.053 | 0.021 | 0.022 | -0.036 | -0.091 | -0.027 | 0.036 | -0.096 | 0.03 | 0 | -0.056 |
| PPT2 isoform 3 (UniProt Q9UMR5) | 0.03 | 0.068 | -0.001 | -0.022 | -0.019 | -0.026 | 0.002 | -0.038 | -0.015 | -0.013 | 0.007 | 0.012 | 0.028 | 0.01 | -0.023 | -0.026 | 0.007 | 0.018 | -0.011 | 0.003 |
| PIP4K2C (UniProt Q8TBX8) | 0.012 | 0.277 | 0.039 | -0.055 | -0.055 | -0.047 | -0.027 | 0.03 | -0.027 | -0.031 | 0.039 | -0.028 | -0.045 | 0.463 (active) | 0.206 | 0.103 | -0.114 | 0.225 | -0.01 | -0.019 |
| PCYT1B (UniProt Q9Y5K3) | -0.051 | -0.007 | 0.003 | 0.013 | -0.042 | -0.039 | -0.03 | 0.016 | -0.002 | 0.026 | 0.013 | 0.011 | 0.012 | 0.046 | 0.017 | 0.008 | -0.094 | 0.063 | 0.012 | -0.002 |
| PRKCSH (UniProt K7ELL7) | -0.05 | 0.018 | 0.049 | -0.051 | 0.049 | 0.006 | -0.017 | -0.019 | 0.005 | -0.052 | 0.089 | 0.02 | -0.037 | 0.186 | -0.04 | 0.013 | 0.217 | -0.008 | -0.011 | -0.015 |
| PRADC1 (UniProt Q9BSG0) | 0.026 | -0.395 | -0.023 | 0.041 | -0.125 | 0.026 | -0.009 | 0.072 | 0.008 | -0.023 |  | 0.011 | -0.509 (active) |  | 0.074 | -0.05 | 0.057 | 0.101 | 0.054 | -0.015 |
